High-throughput results: PubChem, NMMLSC
MEKK3 PB1 HTS: raises or lowers MEK5 binding to the human MEKK3 PB1 domain | Q99759 | bead-based flow cytometry, Alexa488-MEK5 binding to MEKK3; actives lie on both sides; 0 = blocked by unlabeled MEK5, 100 = vehicle | binding response (% of control), % at 10 µM | actives 1.4% (n = 290,000);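 active means binding response more than 3 SD above or below the average of its plate-row segment, actives on both sides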;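 further: Alexa488 bead fluorescence after subtracting the streptavidin-only scavenger bead signal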
Target sequence (Q99759 whole entry, looked up, the tested form may be a part): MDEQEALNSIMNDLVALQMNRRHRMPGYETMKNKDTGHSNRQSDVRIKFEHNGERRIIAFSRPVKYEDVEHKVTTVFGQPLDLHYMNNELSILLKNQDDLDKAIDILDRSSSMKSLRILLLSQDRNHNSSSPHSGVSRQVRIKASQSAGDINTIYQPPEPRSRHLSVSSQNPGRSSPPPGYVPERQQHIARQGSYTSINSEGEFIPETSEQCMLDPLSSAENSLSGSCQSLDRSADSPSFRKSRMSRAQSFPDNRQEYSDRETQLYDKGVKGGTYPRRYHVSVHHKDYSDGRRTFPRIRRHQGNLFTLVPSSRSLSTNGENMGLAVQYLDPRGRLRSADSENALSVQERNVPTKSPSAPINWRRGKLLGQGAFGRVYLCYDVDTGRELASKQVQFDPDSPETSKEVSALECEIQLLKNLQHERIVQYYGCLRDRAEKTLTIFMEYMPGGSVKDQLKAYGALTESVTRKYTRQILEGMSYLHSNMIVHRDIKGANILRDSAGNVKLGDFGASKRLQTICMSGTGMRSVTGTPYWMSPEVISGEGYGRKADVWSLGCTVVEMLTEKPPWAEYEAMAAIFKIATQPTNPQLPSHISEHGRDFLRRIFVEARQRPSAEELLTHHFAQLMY
GRK2 inh: human GRK2 inhibition via aptamer displacement | bead flow cytometry, FAM-aptamer displacement from GRK2 | actives 0.59% (n = 330,000) | P25098 | inhibition of aptamer binding, % at 10 µM;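 active means inhibition of aptamer binding above 40%, roughly 3 SD of noise, on plates passing a quality check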;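 further: median bead fluorescence of bound FAM aptamer so fluorescent compounds give negative values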
MEKK2mut PB1 HTS: signal of MEK5 binding to mutant human MEKK2 PB1 domain | percent response, % at 10 µM | bead flow cytometry, Alexa488-MEK5 binding to MEKK2 mutant | actives 0.35% (n = 290,000) | AID 1530; in the data active means percent response above about 24%, passing the limit was not always enough
B2AR ag: human beta-2 adrenergic receptor agonism by FAP; P07550; Am2.2-beta2AR cells, FAP receptor internalization, flow cytometry; response, % (concentration not given with the values); actives 0.43% (n = 340,000); AID 504454;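 active means response above a set limit, near 3 SD of response in nonfluorescent compounds, cut at about 42% in these data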
MEKK2wt PB1 HTS: raises or lowers MEK5 binding to wildtype human MEKK2 PB1 domain; actives 1.1% (n = 290,000); Q9Y2U5; bead flow cytometry, Alexa488-MEK5 binding to MEKK2 WT; actives lie on both sides; binding response (% of control), % at 10 µM; in the data active means binding response below about 67% or above about 130%
MEKK2wt confirm: raises or lowers MEK5 binding to wildtype human MEKK2, retest. shares compounds with MEKK3 PB1 HTS. bead flow cytometry, Alexa488-MEK5 binding to MEKK2 WT; actives lie on both sides. binding response (% of control), % at 10 µM. actives 2.4% (n = 5,900). AID 1892; in the data active means binding response below about 16% or above about 210%; inactive means in between
MEKK2mut-MEK5: signal of MEK5 binding to mutant human MEKK2, retest. percent response, % at 10 µM. shares compounds with MEKK3 PB1 HTS. actives 2% (n = 5,900). bead flow cytometry, Alexa488-MEK5 binding to MEKK2 mutant; in the data active means percent response mostly above about 71%, no sharp cut-off; inactive means mostly below about 38%;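 further: higher means compound restores mutant binding toward wildtype level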
MEKK3-MEK5 inh: confirmation of inhibitors of MEK5 binding to human MEKK3; shares compounds with MEKK3 PB1 HTS; AID 1894; binding response (% of control), % at 10 µM; actives 1.8% (n = 5,900); bead flow cytometry, Alexa488-MEK5 binding to MEKK3; hits give low values;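 active means binding response below 72% of control, or above a set upper limit, though filed actives all read lower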
A number is an active result; [ ] = dose if it differs, or a comment. Compounds with a hit are over-represented: about 2.9% of the library has one in this group of screens.

How did C=C1c2cccc(C(F)(F)F)c2O[C@H](C(=O)OCC)[C@H]1OC do in these assays?
GRK2 inh: inactive; B2AR ag: inactive

Results for O=C1NC(c2ccc(Cl)cc2)=COc2ccccc21 ?
MEKK3 PB1 HTS: 143; GRK2 inh: inactive; MEKK2mut PB1 HTS: inactive; B2AR ag: inactive; MEKK2wt PB1 HTS: inactive; MEKK2wt confirm: inactive; MEKK2mut-MEK5: inactive; MEKK3-MEK5 inh: inactive

Results for COc1ccc(N2C(=O)/C(=C/c3cccnc3)NC2=S)cc1 ?
MEKK3 PB1 HTS: 138; GRK2 inh: inactive; MEKK2mut PB1 HTS: inactive; B2AR ag: inactive; MEKK2wt PB1 HTS: inactive; MEKK2wt confirm: inactive; MEKK2mut-MEK5: inactive; MEKK3-MEK5 inh: inactive

Results for O=C(COc1cccc(Cl)c1)Nc1ccc2c(c1)CCC2 ?
MEKK3 PB1 HTS: inactive; GRK2 inh: inactive; MEKK2mut PB1 HTS: inactive; B2AR ag: inactive; MEKK2wt PB1 HTS: inactive

Results for COc1ccc(CCC(=O)Nc2ccc(C)c([N+](=O)[O-])c2)cc1 ?
MEKK3 PB1 HTS: 161; GRK2 inh: inactive; MEKK2mut PB1 HTS: inactive; B2AR ag: inactive; MEKK2wt PB1 HTS: inactive; MEKK2wt confirm: inactive; MEKK2mut-MEK5: inactive; MEKK3-MEK5 inh: inactive

How did CCOC(=O)Cc1csc(NC(=O)COc2ccc(OC)cc2)n1 do in these assays?
MEKK3 PB1 HTS: inactive; GRK2 inh: inactive; MEKK2mut PB1 HTS: inactive; B2AR ag: inactive; MEKK2wt PB1 HTS: inactive

Results for CN(c1ccccc1)c1nc(N2CCCC2)nc(-n2ccnc2)n1 ?
MEKK3 PB1 HTS: inactive; GRK2 inh: inactive; MEKK2mut PB1 HTS: inactive; B2AR ag: inactive; MEKK2wt PB1 HTS: 134; MEKK2wt confirm: inactive; MEKK2mut-MEK5: inactive; MEKK3-MEK5 inh: inactive

Results for Cc1nnc(NC(=O)c2nn(CC(C)C)c(=O)c3ccccc23)s1 ?
MEKK3 PB1 HTS: inactive; GRK2 inh: inactive; MEKK2mut PB1 HTS: inactive; B2AR ag: inactive; MEKK2wt PB1 HTS: inactive

Results for C=CCn1c(Sc2ncc([N+](=O)[O-])s2)n[nH]c1=O ?
MEKK3 PB1 HTS: inactive; GRK2 inh: inactive; MEKK2mut PB1 HTS: inactive; B2AR ag: inactive; MEKK2wt PB1 HTS: inactive

Results for Cc1nc(N=C(N)N)nc2ccccc12 ?
MEKK3 PB1 HTS: 75[inhibitor]; GRK2 inh: inactive; MEKK2mut PB1 HTS: inactive; B2AR ag: inactive; MEKK2wt PB1 HTS: inactive; MEKK2wt confirm: inactive; MEKK2mut-MEK5: inactive; MEKK3-MEK5 inh: inactive

How did O=C(COC(=O)CSc1nnc(-c2ccc(Cl)cc2)o1)NCc1ccc2c(c1)OCO2 do in these assays?
MEKK3 PB1 HTS: 81.0[inhibitor]; GRK2 inh: inactive; MEKK2mut PB1 HTS: inactive; B2AR ag: inactive; MEKK2wt PB1 HTS: inactive; MEKK2wt confirm: inactive; MEKK2mut-MEK5: inactive; MEKK3-MEK5 inh: inactive

What do the screens show for `Cc1ccc(N(CC(=O)N2CCCCCC2)S(C)(=O)=O)cc1Cl`?
MEKK3 PB1 HTS: inactive; GRK2 inh: inactive; MEKK2mut PB1 HTS: inactive; B2AR ag: inactive; MEKK2wt PB1 HTS: inactive

How did Cc1cc(C)c(NN=c2c(=O)c3ccccc3c2=O)c(C)c1 do in these assays?
GRK2 inh: inactive; B2AR ag: inactive

Results for COc1cc(/C=N/N2CCN(C3c4ccccc4-c4ccccc43)CC2)cc(OC)c1OC ?
MEKK3 PB1 HTS: 130; GRK2 inh: inactive; MEKK2mut PB1 HTS: inactive; B2AR ag: inactive; MEKK2wt PB1 HTS: inactive; MEKK2wt confirm: inactive; MEKK2mut-MEK5: inactive; MEKK3-MEK5 inh: inactive
